Some test systems named below: SR leukemia; RPMI-8226 leukemia; OVCAR-8 ovarian; OVCAR-5 ovarian; OVCAR-4 ovarian; SK-OV-3 ovarian; IGROV1 ovarian; HS 578T breast; NCI/ADR-RES ovarian; T-47D breast; BT-549 breast; MDA-MB-435 melanoma; SW-620 colon; MCF7 breast; HCT-116 colon; HCC-2998 colon; KM12 colon.
What all share (assay): NCI-60 one-dose screen, 48 h (100 = growth as untreated, 0 = no growth, -100 = all killed)
What all share (settings): 10 µM unless noted

Compounds without any hit were thinned out: in the full panel of roughly 83,000, 20% have a hit.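 Cell lines were cultured in 96-well plates, exposed to a single compound concentration, and assessed for percent growth 48 hours later.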 A number with no mark means an inactive call. Calls of active or inactive are those of the source. Rule for the calls: active = growth percent below 10; inactive = the rest.

For the molecule `CCCn1cnc2c(c1=N)C(c1ccc(Cl)cc1)c1sc3c(CC)cccc3c1O2` (stereo not drawn), the growth with SR leukemia was 24.2%; with RPMI-8226 leukemia it was -5.3% (active); with OVCAR-8 ovarian, 20.5%; with OVCAR-5 ovarian, 29%; in the assay on OVCAR-4 ovarian it was 89.1%; in the assay on SK-OV-3 ovarian it was 29.7%. Besides, the growth is 18.4% with IGROV1 ovarian; 4.18% (active) with HS 578T breast; 10.4% with NCI/ADR-RES ovarian; 10.2% in the assay on T-47D breast; 41.3% with BT-549 breast; -35.4% (active) in the assay on MDA-MB-435 melanoma. The growth is 25.5% with SW-620 colon; 17% in the assay with MCF7 breast; 12.1% in the assay on HCT-116 colon; 17.8% with HCC-2998 colon; 15.6% with KM12 colon.
For the molecule `CNC(=O)c1cc(Oc2ccc3nc(NC(=O)c4cc(N5CCOCC5)cc(C(F)(F)F)c4)sc3c2)ccn1`, the growth with SR leukemia was 27.1%; with RPMI-8226 leukemia, 51.6%; in the assay on OVCAR-8 ovarian, 65.5%; with OVCAR-5 ovarian, 97.1%; in the assay on OVCAR-4 ovarian, 64.8%; with SK-OV-3 ovarian it was 97.9%. The growth in the assay with IGROV1 ovarian was 99.6%; with HS 578T breast, 79.2%; in the assay on NCI/ADR-RES ovarian, 80.2%; in the assay with T-47D breast, 74.2%; in the assay with BT-549 breast, 88.1%; with MDA-MB-435 melanoma it was 67.8%. Moreover, the growth with SW-620 colon is 107%; in the assay with MCF7 breast, 75.5%; in the assay with HCT-116 colon it was 63.1%; with HCC-2998 colon, 114%; in the assay on KM12 colon, 71.3%.
In the case of `Cc1cc2ncc(-c3cc4ccccc4c(N4CCN(C)CC4)n3)nc2cc1C`, the growth with SR leukemia was -39.9% (active); in the assay on RPMI-8226 leukemia, -12.2% (active); with OVCAR-8 ovarian it was 67.9%; with OVCAR-5 ovarian, 31.9%; with OVCAR-4 ovarian it was 37.6%; in the assay with SK-OV-3 ovarian it was 87.5%. Further, the growth was 42.3% in the assay on IGROV1 ovarian; 61.9% with HS 578T breast; 40.2% in the assay on NCI/ADR-RES ovarian; -54% (active) in the assay with T-47D breast; 85.9% in the assay on BT-549 breast; -87.8% (active) in the assay with MDA-MB-435 melanoma. The growth is 1.46% (active) in the assay with SW-620 colon; -65% (active) with MCF7 breast; -85.7% (active) in the assay on HCT-116 colon; -84.2% (active) with HCC-2998 colon; -3.53% (active) in the assay on KM12 colon.
Turning to `CCC(NC(c1cc2cccc3ccc4cccc1c4c32)c1nnnn1C(C)(C)C)C1CCCCC1` (stereo not drawn), the growth with SR leukemia is 40.9%; in the assay with RPMI-8226 leukemia it was 28.1%; in the assay on OVCAR-8 ovarian it was 73.2%; in the assay with OVCAR-5 ovarian, 84.6%; with OVCAR-4 ovarian it was 46.5%; in the assay on SK-OV-3 ovarian it was 70.8%. The growth is 65.2% with IGROV1 ovarian; 84.5% with HS 578T breast; 74.4% in the assay with NCI/ADR-RES ovarian; 74.6% in the assay with T-47D breast; 50.5% in the assay on BT-549 breast; 60% in the assay on MDA-MB-435 melanoma. Besides, the growth with SW-620 colon was 61.5%; with MCF7 breast, 48.2%; in the assay on HCT-116 colon, 40.6%; in the assay with HCC-2998 colon, 90.3%; in the assay on KM12 colon it was 67.8%.
Regarding `COCCNc1ccc2ncc(C#Cc3cncc(C(=O)Nc4ccc(CN5CCN(C)CC5)c(C(F)(F)F)c4)c3)n2n1`, the growth is -6.69% (active) in the assay with SR leukemia; -26.7% (active) in the assay on RPMI-8226 leukemia; -5.34% (active) in the assay with OVCAR-8 ovarian; 3.94% (active) with OVCAR-5 ovarian; -10.6% (active) in the assay with OVCAR-4 ovarian; -63% (active) with SK-OV-3 ovarian. The growth was -12% (active) in the assay on IGROV1 ovarian; -33.9% (active) in the assay on HS 578T breast; 43.9% in the assay on NCI/ADR-RES ovarian; -7.3% (active) with T-47D breast; -36.7% (active) with BT-549 breast; -24.8% (active) in the assay on MDA-MB-435 melanoma. The growth with SW-620 colon is -54.1% (active); in the assay on MCF7 breast, -30.7% (active); in the assay with HCT-116 colon, -66.9% (active); in the assay with HCC-2998 colon, -23.6% (active); in the assay on KM12 colon it was -9.09% (active).
`COc1ccc(/C=C/C(=O)c2cc(S(N)(=O)=O)c(OC)cc2OC)cc1`: the growth is 23.4% in the assay on SR leukemia; 60.9% with RPMI-8226 leukemia; 93% in the assay with OVCAR-8 ovarian; 98.3% in the assay with OVCAR-5 ovarian; 103% in the assay on OVCAR-4 ovarian; 97.2% with SK-OV-3 ovarian. In addition, the growth was 81.8% in the assay on IGROV1 ovarian; 89.1% in the assay on HS 578T breast; 85.8% in the assay on NCI/ADR-RES ovarian; 50.3% with T-47D breast; 82.8% in the assay with BT-549 breast; 53.3% in the assay with MDA-MB-435 melanoma. For the same molecule, the growth with SW-620 colon is 46.6%; with MCF7 breast, 44.3%; with HCT-116 colon, 65.1%; in the assay on HCC-2998 colon it was 83.2%; with KM12 colon it was 40.9%.
For `O=C1C(c2ccccc2)=C(N2CCc3ccccc32)OC1(Cl)Cl`, the growth was 17.5% in the assay with SR leukemia; 8.06% (active) with RPMI-8226 leukemia; 74.3% in the assay with OVCAR-8 ovarian; 82% in the assay on OVCAR-5 ovarian; 59.9% in the assay on OVCAR-4 ovarian; 112% in the assay with SK-OV-3 ovarian. For the same molecule, the growth in the assay on IGROV1 ovarian was 43.5%; in the assay with HS 578T breast, 66.3%; in the assay on NCI/ADR-RES ovarian it was 86.7%; in the assay on T-47D breast, 10.1%; in the assay with BT-549 breast, 75.1%; with MDA-MB-435 melanoma, 85.9%. Further, the growth in the assay with SW-620 colon is -28.8% (active); in the assay on MCF7 breast it was 26.2%; in the assay on HCT-116 colon it was 2.36% (active); in the assay on HCC-2998 colon it was 88%; in the assay with KM12 colon, 87.9%.
On to `CNC(=O)c1cc(Oc2ccc3nc(NC(=O)c4cccc(OC(F)(F)F)c4)sc3c2)ccn1`, for which the growth in the assay with SR leukemia was 58.3%; with RPMI-8226 leukemia, 71.7%; in the assay on OVCAR-8 ovarian it was 81.7%; in the assay with OVCAR-5 ovarian it was 95.3%; with OVCAR-4 ovarian, 56.5%; in the assay with SK-OV-3 ovarian, 88.4%. For the same molecule, the growth was 90.3% in the assay with IGROV1 ovarian; 69.6% in the assay on HS 578T breast; 67.3% with NCI/ADR-RES ovarian; 63.1% in the assay on T-47D breast; 137% in the assay on BT-549 breast; 79% in the assay on MDA-MB-435 melanoma. For the same molecule, the growth is 103% with SW-620 colon; 77.6% in the assay on MCF7 breast; 75.5% in the assay with HCT-116 colon; 108% in the assay on HCC-2998 colon; 85.6% in the assay with KM12 colon.
For the molecule `Cc1cc2nc(C(Cl)Cl)nc(-c3cccs3)n2n1`, the growth with SR leukemia was 48.3%; in the assay on RPMI-8226 leukemia, -23.4% (active); in the assay on OVCAR-8 ovarian, 35%; in the assay with OVCAR-5 ovarian, 3.63% (active); in the assay on OVCAR-4 ovarian, 14.9%; in the assay on SK-OV-3 ovarian it was 14.7%. The growth is 43.2% with IGROV1 ovarian; 3.9% (active) in the assay on HS 578T breast; 13.7% in the assay with NCI/ADR-RES ovarian; 30.6% in the assay with T-47D breast; 74.1% in the assay with BT-549 breast; 26.3% in the assay with MDA-MB-435 melanoma. In addition, the growth with SW-620 colon was 10.9%; with MCF7 breast, 12.1%; in the assay with HCT-116 colon, 12.2%; in the assay on HCC-2998 colon it was -54.4% (active); in the assay on KM12 colon it was -26.4% (active).

The record behind these values is PubChem BioAssay (NCI).
